Experimental data: PubChem BioAssay (NCATS)
Inconclusive results are not listed. Activity calls are given as the source filed them. The call rests on the fitted dose curve; in most records, active means well fitted cell-killing curve with a large enough effect; inconclusive means small, poorly fitted or top-dose-only effect, or effect the other way; inactive means flat fitted curve, though single readings scatter. *1 amine or outer side, *2 acyl side, *3 side chain or, on linkers, in order; H or OH if unused. Where a SMILES comes first, the peptide text is derived from it. Bridges are numbered along the chain shown (N, C = ends). [ ]: non-standard residue; d: D form. The star is where a group is joined. ξ: configuration not given here. ξhTyr(3S-OH,4S-OH,3'-OSO3H) = NC(C(=O)O)[C@H](O)[C@@H](O)c1ccc(O)c(OS(=O)(=O)O)c1; X9 = CCC(C)(N*)C(=O)C1CC[C@@H](C(=O)N[C@@H](Cc2ccccc2)C(=O)NCC(=O)O)N1; Orn(4R-OH,5R-OH) = O=C([C@H](C[C@@H](O)[C@@H](O)N[*:3])N[*:1])[*:2]; X2 = CCCCCOc1ccc(-c2cc(-c3ccc(C(=O)*)cc3)no2)cc1; X3 = C[C@H]1CN([*:1])C(C(=O)[*:2])[C@H]1O; ξGln(3R-OH) = NC(=O)C[C@@H](O)C(N)C(=O)O; X8 = O=C([C@@H]1CC(O)CN1[*:1])[*:2]; ξPro(4R-OH) = O=C(O)C1C[C@@H](O)CN1; aIle = CC[C@@H](C)[C@H](N)C(=O)O; ξThr(3R) = C[C@@H](O)C(N)C(=O)O; Thr(3ξ) = CC(O)[C@H](N)C(=O)O; ξIva = CCC(C)(N)C(=O)O; Aib = CC(C)(N)C(=O)O

Legend:
Test in all cases: Primary qHTS to identify gynecologic anti-cancer compounds using libraries of approved drugs and bioactive compounds (AID 1345084); further: nearly all actives have a fitted effect of over 55% in size
C33A = conditions: Gynecologic cancer cell panel viability, ATPlite luminescence, 48 h; series mostly up to 57.5 µM
Outline: (§1)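 Cell viability after 48 h drug treatment, ATPlite luminescence readout; five doses.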

CAOV3 = conditions: Gynecologic cancer cell panel viability, ATPlite luminescence, 48 h; series mostly up to 57.5 µM
Outline: as §1

Es-2 = conditions: Gynecologic cancer cell panel viability, ATPlite luminescence, 48 h; series mostly up to 57.5 µM
Outline: as §1

HeLa = conditions: Gynecologic cancer cell panel viability, ATPlite luminescence, 48 h; series mostly up to 57.5 µM
Outline: as §1

Hek293T = conditions: Gynecologic cancer cell panel viability, ATPlite luminescence, 48 h, control line for the selectivity index; series mostly up to 57.5 µM
Outline: as §1

JEG-3 = conditions: Gynecologic cancer cell panel viability, ATPlite luminescence, 48 h; series mostly up to 57.5 µM
Outline: as §1

OV90 = conditions: Gynecologic cancer cell panel viability, ATPlite luminescence, 48 h; series mostly up to 57.5 µM
Outline: as §1

PA-1 = conditions: Gynecologic cancer cell panel viability, ATPlite luminescence, 48 h; series mostly up to 57.5 µM
Outline: as §1

Tov-21-G = conditions: Gynecologic cancer cell panel viability, ATPlite luminescence, 48 h; series mostly up to 57.5 µM
Outline: as §1

Tov112D = conditions: Gynecologic cancer cell panel viability, ATPlite luminescence, 48 h; series mostly up to 57.5 µM
Outline: as §1

CASKI = conditions: Gynecologic cancer cell panel viability, ATPlite luminescence, 48 h; series mostly up to 57.5 µM
Outline: as §1

SKOV3 = conditions: Gynecologic cancer cell panel viability, ATPlite luminescence, 48 h; series mostly up to 57.5 µM
Outline: as §1
On the % scale 0 is the no-effect control and ±100 the full control effect.

CCOC(=O)C(CCc1ccccc1)NC1CCCN2CCCC(C(=O)O)N2C1=O (centres undefined)
inactive: Potency (C33A) | Potency (CAOV3) | Potency (Es-2) | Potency (HeLa) | Potency (Hek293T) | Potency (JEG-3) | Potency (OV90) | Potency (PA-1) | Potency (Tov-21-G) | Potency (Tov112D)

CC1(CO)CC(O)C2(C)CCC3(C)C(=CCC4C5(C=O)CCC(OC6OC(C(=O)O)C(O)C(O)C6OC6OC(C(=O)O)C(O)C(O)C6O)C(C)(C)C5CCC43C)C2C1 (centres undefined)
inactive: activity change, negative = cytotoxicity (C33A) 4.08% [at 11.6 µM] | activity change, negative = cytotoxicity (CAOV3) 8.53% [at 11.6 µM] | activity change, negative = cytotoxicity (CASKI) 5.93% [at 11.6 µM] | activity change, negative = cytotoxicity (Es-2) 3.36% [at 11.6 µM] | activity change, negative = cytotoxicity (HeLa) 7.21% [at 11.6 µM] | activity change, negative = cytotoxicity (Hek293T) -0.0914% [at 11.6 µM] | activity change, negative = cytotoxicity (JEG-3) 2.3% [at 11.6 µM] | activity change, negative = cytotoxicity (OV90) 0.842% [at 11.6 µM] | activity change, negative = cytotoxicity (Tov-21-G) 10.3% [at 11.6 µM] | activity change, negative = cytotoxicity (Tov112D) 20.1% [at 11.6 µM]

Cn1nccc1-c1ccccc1Oc1ccc(S(=O)(=O)Nc2nccs2)cc1C#N
inactive: Potency (C33A) | Potency (CAOV3) | outcome (CASKI) | Potency (Es-2) | Potency (HeLa) | Potency (Hek293T) | Potency (JEG-3) | Potency (PA-1) | Potency (Tov-21-G) | Potency (Tov112D)

c1ccc2c(Nc3nnc(-c4ccncc4)s3)cccc2c1
inactive: Potency (C33A) | Potency (CAOV3) | outcome (CASKI) | Potency (Es-2) | Potency (HeLa) | Potency (JEG-3) | Potency (PA-1) | Potency (Tov112D)

CN(C)C(=O)C(O)C(Cc1ccccc1)NC(=O)c1cc2cc(Cl)ccc2[nH]1 (centres undefined)
inactive: Potency (C33A) | Potency (CAOV3) | outcome (CASKI) | Potency (Es-2) | Potency (HeLa) | Potency (JEG-3) | Potency (OV90) | Potency (PA-1) | Potency (SKOV3) | Potency (Tov112D)

CC(=O)NC(Cc1ccccc1)C(=O)NC(C(=O)O)C(C)C (stereo not drawn) (Ac-Phe-Val-OH; configuration not given here)
inactive: Potency (C33A) | Potency (CAOV3) | Potency (Es-2) | Potency (HeLa) | Potency (Hek293T) | Potency (JEG-3) | Potency (OV90) | Potency (PA-1) | Potency (SKOV3) | Potency (Tov-21-G) | Potency (Tov112D)

CCC(C)/C=C(C)/C=C/C1=CC2=C(Cl)C(=O)C(C)(OC(C)=O)C(=O)C2=CN1C(CCCN=C(N)N)C(=O)O (centres undefined)
inactive: Potency (C33A) | Potency (CAOV3) | outcome (CASKI) | Potency (Es-2) | Potency (HeLa) | Potency (JEG-3) | Potency (OV90) | Potency (SKOV3) | Potency (Tov-21-G) | Potency (Tov112D)

CC[C@@H]1C(=O)O[C@]23C=C[C@@H]4C(C(=O)OC)=CO[C@H](O[C@@H]12)[C@@H]43
inactive: Potency (C33A) | Potency (CAOV3) | Potency (Es-2) | Potency (Hek293T) | Potency (OV90) | Potency (PA-1) | Potency (SKOV3) | Potency (Tov-21-G) | Potency (Tov112D)

C/C=C1\[C@H](O[C@@H]2O[C@H](CO)[C@@H](O)[C@H](O)[C@H]2O)OC=C(C(=O)OCCc2ccc(O)cc2)[C@H]1CC(=O)OCCc1ccc(O)cc1
inactive: Potency (C33A) | Potency (CAOV3) | Potency (Es-2) | Potency (HeLa) | Potency (Hek293T) | Potency (OV90) | Potency (PA-1) | Potency (SKOV3) | Potency (Tov-21-G) | Potency (Tov112D)

C=C1C(=O)O[C@@H]2/C=C(\C)CC/C=C(\C(=O)O[C@@H]3O[C@H](CO)[C@@H](O)[C@H](O)[C@H]3O)CC[C@@H]12
inactive: Potency (C33A) | Potency (CAOV3) | Potency (Es-2) | Potency (HeLa) | Potency (JEG-3) | Potency (OV90) | Potency (PA-1) | Potency (SKOV3) | Potency (Tov-21-G) | Potency (Tov112D)

O=C(NC/C=C/CN1CCN(c2cccc(Cl)c2Cl)CC1)c1ccc(-c2ccccn2)cc1
inactive: Potency (C33A) | Potency (CAOV3) | outcome (CASKI) | Potency (Es-2) | Potency (HeLa) | Potency (Hek293T) | Potency (JEG-3) | Potency (OV90) | Potency (Tov-21-G) | Potency (Tov112D)

CCCCCOc1ccc(-c2cc(-c3ccc(C(=O)N[C@H]4C[C@@H](O)[C@@H](O)NC(=O)C5[C@@H](O)[C@@H](C)CN5C(=O)C([C@H](O)CC(N)=O)NC(=O)C([C@H](O)[C@@H](O)c5ccc(O)c(OS(=O)(=O)O)c5)NC(=O)C5C[C@@H](O)CN5C(=O)C([C@@H](C)O)NC4=O)cc3)no2)cc1 (stereo partly drawn) (X2-[Orn(4R-OH,5R-OH)][ξThr(3R)][ξPro(4R-OH)][ξhTyr(3S-OH,4S-OH,3'-OSO3H)][ξGln(3R-OH)][X3]; lactam 1-C)
inactive: Potency (C33A) | Potency (CAOV3) | Potency (Es-2) | Potency (HeLa) | Potency (Hek293T) | Potency (JEG-3) | Potency (OV90) | Potency (PA-1) | Potency (SKOV3) | Potency (Tov-21-G) | Potency (Tov112D)

C[C@@H]1CC[C@]2(C(=O)O)CC[C@]3(C)C(=CCC4[C@@]5(C)C[C@@H](O)[C@@H](O)C(C)(C)C5CC[C@]43C)C2[C@]1(C)O (some centres undefined)
inactive: Potency (C33A) | Potency (CAOV3) | outcome (CASKI) | Potency (Es-2) | Potency (HeLa) | Potency (Hek293T) | Potency (JEG-3) | Potency (OV90) | Potency (Tov-21-G) | Potency (Tov112D)

CC[C@@H](C)[C@H](NC(=O)C(C)(C)NC(=O)[C@H](CCC(N)=O)NC(=O)C(C)(CC)NC(=O)[C@H](Cc1c[nH]c2ccccc12)NC(C)=O)C(=O)N[C@H](C(=O)NC(C)(C)C(=O)N[C@@H](CC(C)C)C(=O)NC(C)(C)C(=O)N1CCC[C@H]1C(=O)N[C@@H](CCC(N)=O)C(=O)NC(C)(C)C(=O)N1CC(O)C[C@H]1C(=O)NC(C)(CC)C(=O)C1CC[C@@H](C(=O)N[C@@H](Cc2ccccc2)C(=O)NCC(=O)O)N1)C(C)O (some centres undefined) (Ac-W[ξIva]Q[Aib][aIle][Thr(3ξ)][Aib]L[Aib]PQ[Aib][X8]-X9)
inactive: activity change, negative = cytotoxicity (C33A) -11% [at 6.55 µM] | activity change, negative = cytotoxicity (CAOV3) -26.3% [at 6.55 µM] | activity change, negative = cytotoxicity (Es-2) 1.15% [at 6.55 µM] | activity change, negative = cytotoxicity (HeLa) -27.1% [at 6.55 µM] | activity change, negative = cytotoxicity (Hek293T) -15.3% [at 6.55 µM] | activity change, negative = cytotoxicity (OV90) -20.1% [at 6.55 µM] | activity change, negative = cytotoxicity (PA-1) -32% [at 6.55 µM] | activity change, negative = cytotoxicity (SKOV3) -9.13% [at 6.55 µM] | activity change, negative = cytotoxicity (Tov-21-G) -16.8% [at 6.55 µM] | activity change, negative = cytotoxicity (Tov112D) -24.7% [at 6.55 µM]
